Source: PubChem BioAssay (NCATS)
Where “and” joins values, the source holds several entries; their conditions need not be identical. Equal entries are not always repeated. Records with an inconclusive call do not appear. Where a call stands in place of a potency, no number is given. The source holds several records for some structures; these can differ, active in one and inactive in another. Calls of active or inactive are those of the source. Calls follow the shape of the dose curve; as a rule, active = well fitted curve in the direction sought with a large enough effect; inconclusive = small, poorly fitted or top-dose-only effect, or another doubt; inactive = no such curve, though single readings can be large; an effect the other way counts as inactive or inconclusive.

Tests used:
[1] = biological target: M-phase phosphoprotein 8 (Homo sapiens) (UniProt Q99549); assay: qHTS Validation Assay for Inhibitors for MPP8 Chromodomain Interactions with Methylated Histone Tails (AID 488949); also: nearly all actives have a fitted effect of over 55% in size; also: potency is read from the fitted curve at half-maximal effect
In short: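 AlphaScreen read-out: streptavidin donor and nickel chelate acceptor beads (final 10 ug/mL), 30 min in the dark at RT. Complex of 50 nM MPP8 and 50 nM b-H3(1-18)K9me3 peptide had been exposed to compounds for 30 min beforehand.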

[2] = biological target: Chromobox protein homolog 1 (Homo sapiens) (UniProt P83916); assay: qHTS Validation Assay for Inhibitors of HP1-beta Chromodomain Interactions with Methylated Histone Tails (AID 488953); also: nearly all actives have a fitted effect of over 50% in size; also: potency is read from the fitted curve at half-maximal effect
In short: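 Measured as loss of AlphaScreen luminescence from streptavidin donor and nickel acceptor beads (10 ug/mL final) bridging HP1-beta and biotin-H3(1-18)K9me3, each 50 nM. Compounds met the preassembled complex for 30 min at RT.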

[3] = biological target: Methanococcus maripaludis chaperonin (MmCpn) (UniProt Q6LX38); assay: High-Throughput Screening for Modulators of Cytosolic Chaperonin Activity: MmCpn Primary Screen (AID 488978);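 also: 50 nM MmCpn enzyme hydrolysing 30 µM ATP at 37 °C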
In short: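 ADP formation read by HTRF Transcreener, 665/590 nm emission after 320 nm excitation. Enzyme: archaeal chaperonin at 50 nM final; substrate ATP 30 uM final; 10 min, 37C, after 5 min compound preincubation at RT.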

[4] = biological target: D(1A) dopamine receptor (Homo sapiens) (UniProt P21728); assay: HTS Assay for Allosteric Agonists of the Human D1 Dopamine Receptor: Primary Screen for Agonists (AID 488981); also: potency is read from the fitted curve at half-maximal effect
In short: (§1)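 Tetracycline-induced HEK293 Trex D1 cells with forced coupling to calcium, loaded with no-wash calcium dye; kinetic fluorescence read 180 s after compound addition for agonism, then a further 180 s after an EC20 dopamine challenge for potentiation.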

[5] = biological target: D(1A) dopamine receptor (Homo sapiens) (UniProt P21728); assay: HTS Assay for Allosteric Agonists of the Human D1 Dopamine Receptor: Primary Screen for Potentiators (AID 488982); also: potency is read from the fitted curve at half-maximal effect
In short: as §1

[6] = biological target: D(1A) dopamine receptor (Homo sapiens) (UniProt P21728); assay: HTS Assay for Allosteric Agonists of the Human D1 Dopamine Receptor: Primary Screen for Antagonists (AID 488983);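 also: calcium flux response to an EC80 dopamine challenge measured with no-wash dye; nearly all actives have a fitted effect of over 65% in size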; also: potency is read from the fitted curve at half-maximal effect
In short: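 Screening of inducible HEK293 T-REx D1 cells: compound first, EC80 dopamine 180 s later, each phase read kinetically for calcium over 180 s.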

[7] = biological target: Thyrotropin receptor (Homo sapiens) (UniProt P16473); assay: qHTS Assay for Antagonists of the Thyroid Stimulating Hormone Receptor (AID 488980); also: series mostly up to about 58 µM
In short: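 TSHR-HEK293 cells; 70 uM RO 20-1724 PDE inhibitor; compound + EC80 TSH (4 nM final); anti-cAMP cryptate antibody/cAMP-d2 in lysis buffer, 30 min RT; HTRF 665/620 nm read.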

[8] = biological target: Transient receptor potential cation channel subfamily V member 1 (Homo sapiens) (UniProt Q8NER1); assay: HTS Assay for Compounds that Act as Enhancers of the Vanilloid Receptor 1 (AID 488979)
In short: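 TRPV1 cells loaded with Fluo-8 calcium dye; compound added and Ca2+ signal (ex 480/em 520 nm) followed 3 min, then capsaicin at EC20 added and read 2 more min to detect enhancement.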

[9] = biological target: Tyrosyl-DNA phosphodiesterase 1 (Homo sapiens) (UniProt Q9NUW8); assay: Confirmation Assay for Inhibitors of Tyrosyl-DNA Phosphodiesterase (TDP1) (AID 489007); settings: recombinant human TDP1 enzymatic activity, dose-response; also: potency is read from the fitted curve at half-maximal effect; nearly all actives have a fitted effect of over 40% in size
Source text: Human tyrosyl-DNA phosphodiesterase I (Tdp1) is a rational anticancer target because this enzyme is involved in the repair of DNA lesions created by the trapping of human DNA topoisomerase I (Top1) following treatment by anticancer agents such as camptothecins. Recombinant Tdp1 was expressed and purified from E. coli in the laboratory (Anthony et al, Nucleic Acids Research, 2007, Vol. 35, 4474-4484). A Tdp1 DNA substrate bearing a 5' biotin and a 3' phospho-tyrosine was obtained by custom synthesis. This oligonucleotidic DNA substrate was subsequently coupled to a fluorescein isothiocyanate (FITC) group via the free amino group present on the phospho-tyrosine. Tdp1 was screened against the NCGC small molecule library using the AlphaScreen (AS) detection method in which a streptavidin donor AS bead is bound at the 5' end and an anti-FITC AS acceptor bead is bound at the 3' end of the DNA oligonucleotidic substrate. In the presence of Tdp1, the enzyme cleaves the tyrosine-FITC group, leaving a 3' end phosphate on the DNA substrate. This cleavage reaction results in a loss of signal in AS.
This BioAssay is a confirmation of followup compounds from primary TDP1 screen (AID:485290)
NIH Molecular Libraries Probe Production Network [MLPCN] […]
3 ul of Tdp1 enzyme is dispensed to 1536-well Kalypsys black solid bottom plates. […] The detection is then performed on a PerkinElmer Envision reader.

[10] = biological target: ATP-dependent 6-phosphofructokinase (Trypanosoma brucei brucei) (UniProt O15648); assay: qHTS Assay to Find Inhibitors of T. brucei phosphofructokinase: hit validation (AID 492961); also: potency is read from the fitted curve at half-maximal effect
In short: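 Compounds titrated; %activity normalized to 0x and 1x enzyme controls, curve-fitted. Readout: ADP-Glo luminescence after 45 min room-temperature reaction of 1.25 nM PFK, 0.1 mM ATP, 0.5 mM F6P, pH 8.0.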

Chain of Chromobox protein homolog 1 (Homo sapiens) (P83916 whole entry, looked up): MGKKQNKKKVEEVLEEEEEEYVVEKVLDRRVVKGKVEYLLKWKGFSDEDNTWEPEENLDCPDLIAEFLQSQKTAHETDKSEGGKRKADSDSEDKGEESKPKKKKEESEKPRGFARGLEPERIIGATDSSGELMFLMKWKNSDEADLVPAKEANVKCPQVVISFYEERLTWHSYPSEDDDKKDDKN
Chain of Transient receptor potential cation channel subfamily V member 1 (Homo sapiens) (Q8NER1 whole entry, looked up): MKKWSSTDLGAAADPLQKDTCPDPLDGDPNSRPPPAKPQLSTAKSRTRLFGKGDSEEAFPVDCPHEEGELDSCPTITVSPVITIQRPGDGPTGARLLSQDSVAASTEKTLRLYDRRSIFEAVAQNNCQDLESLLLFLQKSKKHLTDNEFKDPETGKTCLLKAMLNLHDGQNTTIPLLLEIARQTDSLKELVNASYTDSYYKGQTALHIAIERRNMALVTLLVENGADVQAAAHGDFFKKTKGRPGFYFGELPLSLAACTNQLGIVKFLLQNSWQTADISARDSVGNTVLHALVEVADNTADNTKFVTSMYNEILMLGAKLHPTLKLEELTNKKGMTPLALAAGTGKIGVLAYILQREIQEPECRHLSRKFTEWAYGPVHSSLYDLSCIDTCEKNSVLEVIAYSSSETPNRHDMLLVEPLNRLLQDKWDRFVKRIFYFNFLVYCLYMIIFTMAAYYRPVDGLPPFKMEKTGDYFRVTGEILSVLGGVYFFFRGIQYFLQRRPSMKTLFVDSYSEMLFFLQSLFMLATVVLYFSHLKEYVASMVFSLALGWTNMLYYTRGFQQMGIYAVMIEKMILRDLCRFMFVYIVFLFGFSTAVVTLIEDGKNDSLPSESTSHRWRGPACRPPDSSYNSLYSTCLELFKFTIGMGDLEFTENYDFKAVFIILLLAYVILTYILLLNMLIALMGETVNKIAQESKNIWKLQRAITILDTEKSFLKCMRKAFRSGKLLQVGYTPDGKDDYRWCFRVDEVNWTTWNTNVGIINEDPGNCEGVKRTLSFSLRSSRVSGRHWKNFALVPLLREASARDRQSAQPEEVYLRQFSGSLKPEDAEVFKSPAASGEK
Chain of D(1A) dopamine receptor (Homo sapiens) (P21728 whole entry, looked up): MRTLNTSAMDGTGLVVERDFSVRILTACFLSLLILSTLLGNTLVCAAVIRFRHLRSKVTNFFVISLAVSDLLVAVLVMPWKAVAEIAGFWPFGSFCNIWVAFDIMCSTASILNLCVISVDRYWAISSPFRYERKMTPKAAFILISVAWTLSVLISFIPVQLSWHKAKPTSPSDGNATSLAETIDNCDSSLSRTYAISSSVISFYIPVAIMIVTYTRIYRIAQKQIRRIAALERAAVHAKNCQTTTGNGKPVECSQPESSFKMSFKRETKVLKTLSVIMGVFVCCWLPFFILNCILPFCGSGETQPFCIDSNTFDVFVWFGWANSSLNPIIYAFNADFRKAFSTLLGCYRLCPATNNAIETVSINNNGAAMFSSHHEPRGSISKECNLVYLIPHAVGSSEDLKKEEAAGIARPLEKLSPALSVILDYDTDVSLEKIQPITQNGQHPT
Chain of Tyrosyl-DNA phosphodiesterase 1 (Homo sapiens) (Q9NUW8 whole entry, looked up): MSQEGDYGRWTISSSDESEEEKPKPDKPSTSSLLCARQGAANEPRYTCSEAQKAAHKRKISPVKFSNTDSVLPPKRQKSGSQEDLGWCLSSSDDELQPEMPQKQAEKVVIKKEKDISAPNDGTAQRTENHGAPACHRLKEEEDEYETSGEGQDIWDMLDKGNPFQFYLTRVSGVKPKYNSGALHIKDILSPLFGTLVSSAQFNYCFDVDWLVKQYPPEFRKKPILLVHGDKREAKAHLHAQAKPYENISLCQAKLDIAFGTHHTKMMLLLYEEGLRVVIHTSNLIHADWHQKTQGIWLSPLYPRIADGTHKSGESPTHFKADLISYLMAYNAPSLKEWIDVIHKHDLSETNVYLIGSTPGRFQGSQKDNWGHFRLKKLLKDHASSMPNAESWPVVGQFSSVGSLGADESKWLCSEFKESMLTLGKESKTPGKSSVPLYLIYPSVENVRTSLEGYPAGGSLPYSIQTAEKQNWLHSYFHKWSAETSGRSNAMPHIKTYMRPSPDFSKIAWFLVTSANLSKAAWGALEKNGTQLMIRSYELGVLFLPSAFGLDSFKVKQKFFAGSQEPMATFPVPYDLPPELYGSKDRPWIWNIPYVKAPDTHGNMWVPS
Chain of ATP-dependent 6-phosphofructokinase (Trypanosoma brucei brucei) (O15648 whole entry, looked up): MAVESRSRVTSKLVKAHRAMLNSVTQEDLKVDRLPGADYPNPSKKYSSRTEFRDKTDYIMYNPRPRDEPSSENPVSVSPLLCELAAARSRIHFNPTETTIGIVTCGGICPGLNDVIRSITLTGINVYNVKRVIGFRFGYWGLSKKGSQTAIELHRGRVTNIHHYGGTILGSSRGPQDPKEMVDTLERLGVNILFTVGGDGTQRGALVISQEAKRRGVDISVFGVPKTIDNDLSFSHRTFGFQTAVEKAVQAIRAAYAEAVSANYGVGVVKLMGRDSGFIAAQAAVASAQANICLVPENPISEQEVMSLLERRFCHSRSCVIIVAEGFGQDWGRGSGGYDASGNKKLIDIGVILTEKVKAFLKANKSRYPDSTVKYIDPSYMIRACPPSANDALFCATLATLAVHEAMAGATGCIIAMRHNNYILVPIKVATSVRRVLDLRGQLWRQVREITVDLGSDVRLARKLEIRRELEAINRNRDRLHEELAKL
Chain of Methanococcus maripaludis chaperonin (MmCpn) (Q6LX38 1-543): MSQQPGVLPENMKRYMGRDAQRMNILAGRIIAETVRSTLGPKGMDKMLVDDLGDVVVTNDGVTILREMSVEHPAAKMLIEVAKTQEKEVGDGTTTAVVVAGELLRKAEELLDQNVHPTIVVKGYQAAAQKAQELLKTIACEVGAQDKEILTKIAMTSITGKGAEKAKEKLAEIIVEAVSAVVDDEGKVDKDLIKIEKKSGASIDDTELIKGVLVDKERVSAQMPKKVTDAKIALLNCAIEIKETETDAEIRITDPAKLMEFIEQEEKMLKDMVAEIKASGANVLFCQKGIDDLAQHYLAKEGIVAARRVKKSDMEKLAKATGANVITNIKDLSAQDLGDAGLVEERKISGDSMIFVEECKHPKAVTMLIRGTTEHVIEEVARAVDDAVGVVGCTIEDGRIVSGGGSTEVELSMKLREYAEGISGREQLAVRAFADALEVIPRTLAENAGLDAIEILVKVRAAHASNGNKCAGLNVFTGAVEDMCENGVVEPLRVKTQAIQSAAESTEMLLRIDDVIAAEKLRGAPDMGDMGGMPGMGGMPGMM
Chain of Thyrotropin receptor (Homo sapiens) (P16473 whole entry, looked up): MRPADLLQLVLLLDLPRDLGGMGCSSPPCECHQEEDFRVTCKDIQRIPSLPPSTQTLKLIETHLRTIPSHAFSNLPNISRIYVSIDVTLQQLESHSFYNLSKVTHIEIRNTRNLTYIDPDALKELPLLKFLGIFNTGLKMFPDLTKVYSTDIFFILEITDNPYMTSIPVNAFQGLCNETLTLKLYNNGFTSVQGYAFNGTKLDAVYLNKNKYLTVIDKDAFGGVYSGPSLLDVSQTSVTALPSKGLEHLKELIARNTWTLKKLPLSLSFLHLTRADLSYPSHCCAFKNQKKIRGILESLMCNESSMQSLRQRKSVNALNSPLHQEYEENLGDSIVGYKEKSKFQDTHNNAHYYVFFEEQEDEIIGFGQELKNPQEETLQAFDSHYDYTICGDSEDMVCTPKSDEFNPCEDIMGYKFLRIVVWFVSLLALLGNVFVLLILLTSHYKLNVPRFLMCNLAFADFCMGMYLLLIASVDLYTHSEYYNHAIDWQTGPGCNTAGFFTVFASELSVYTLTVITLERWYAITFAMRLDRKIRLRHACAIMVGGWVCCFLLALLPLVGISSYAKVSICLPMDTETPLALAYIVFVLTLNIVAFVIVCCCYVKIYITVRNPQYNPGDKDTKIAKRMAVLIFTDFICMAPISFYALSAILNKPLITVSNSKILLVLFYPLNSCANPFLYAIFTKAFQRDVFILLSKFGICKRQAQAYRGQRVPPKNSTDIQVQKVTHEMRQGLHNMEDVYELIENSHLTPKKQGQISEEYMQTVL
Chain of M-phase phosphoprotein 8 (Homo sapiens) (Q99549 whole entry, looked up): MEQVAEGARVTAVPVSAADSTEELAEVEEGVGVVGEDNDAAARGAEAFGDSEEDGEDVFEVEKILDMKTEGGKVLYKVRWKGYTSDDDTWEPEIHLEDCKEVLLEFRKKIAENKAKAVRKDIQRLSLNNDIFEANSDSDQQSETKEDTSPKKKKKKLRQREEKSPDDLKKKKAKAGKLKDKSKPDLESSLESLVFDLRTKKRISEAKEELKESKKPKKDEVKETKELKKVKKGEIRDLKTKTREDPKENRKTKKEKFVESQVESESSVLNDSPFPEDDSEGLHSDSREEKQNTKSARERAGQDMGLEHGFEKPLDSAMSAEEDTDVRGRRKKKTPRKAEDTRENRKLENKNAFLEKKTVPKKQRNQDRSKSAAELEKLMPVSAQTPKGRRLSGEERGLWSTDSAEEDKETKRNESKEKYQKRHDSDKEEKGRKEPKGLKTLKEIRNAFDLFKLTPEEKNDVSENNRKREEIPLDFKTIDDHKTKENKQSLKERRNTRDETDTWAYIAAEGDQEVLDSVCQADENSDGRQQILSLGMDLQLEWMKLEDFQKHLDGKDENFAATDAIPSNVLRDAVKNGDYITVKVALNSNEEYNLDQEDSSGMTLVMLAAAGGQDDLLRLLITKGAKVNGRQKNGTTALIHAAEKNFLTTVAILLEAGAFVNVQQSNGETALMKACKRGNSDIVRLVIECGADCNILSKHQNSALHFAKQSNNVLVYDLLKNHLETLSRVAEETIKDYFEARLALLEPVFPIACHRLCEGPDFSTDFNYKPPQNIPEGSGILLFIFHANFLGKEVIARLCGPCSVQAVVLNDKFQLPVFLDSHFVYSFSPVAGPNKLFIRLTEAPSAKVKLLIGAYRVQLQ

| SMILES | Potency [1] | Potency [2] | outcome [3] | Potency [4] | Potency [5] | Potency [6] | outcome [7] | outcome [8] | Potency [9] | Potency [10] |
| --- | --- | --- | --- | --- | --- | --- | --- | --- | --- | --- |
| OCCN(CCO)c1nc(N2CCCCC2)c2nc(N(CCO)CCO)nc(N3CCCCC3)c2n1 | inactive | inactive | inactive | 10 µM (active) | 2.91 µM (active) |  |  |  |  |  |
| O=C(c1ccc(OCCN2CCCCC2)cc1)c1c(-c2ccc(O)cc2)sc2cc(O)ccc12 | 20 µM (active) | 31.6 µM (active) | inactive | inactive |  | inactive |  |  |  |  |
| CNCCCC12CCC(c3ccccc31)c1ccccc12 | inactive | inactive | inactive |  |  |  | inactive |  |  |  |
| CS(=O)(=O)Nc1ccc([N+](=O)[O-])cc1Oc1ccccc1 | inactive | inactive | inactive | inactive |  | inactive | inactive | inactive | 8.91 µM (active) | inactive |
| Clc1ccc(C(c2ccccc2Cl)C(Cl)Cl)cc1 (stereo unspecified) | inactive |  | inactive | inactive | inactive |  | inactive | inactive |  |  |
| COc1cc2nc(N(C)CCCNC(=O)C3CCCO3)nc(N)c2cc1OC (stereo unspecified) | inactive | inactive | inactive | inactive | inactive | inactive |  |  |  |  |
| Cc1cc(C(C)(C)C)c(O)c(C)c1CC1=NCCN1 | inactive | inactive |  | inactive |  |  | inactive | inactive |  |  |
| CCCCc1oc2ccccc2c1C(=O)c1cc(I)c(OCCN(CC)CC)c(I)c1 | inactive | 44.7 µM (active) | inactive | inactive | inactive |  | inactive | inactive |  |  |
| COc1cc2nc(N3CCN(C(=O)C4COc5ccccc5O4)CC3)nc(N)c2cc1OC (stereo unspecified) | inactive |  | inactive | inactive |  |  | inactive | inactive |  |  |
| Cc1ccc(C(=O)Nc2ccc(S(=O)(=O)O)c3cc(S(=O)(=O)O)cc(S(=O)(=O)O)c23)cc1NC(=O)c1cccc(NC(=O)Nc2cccc(C(=O)Nc3cc(C(=O)Nc4ccc(S(=O)(=O)O)c5cc(S(=O)(=O)O)cc(S(=O)(=O)O)c45)ccc3C)c2)c1 | 8.91 µM (active) and 1.89 µM (active) | 2 µM (active) | inactive | inactive |  | inactive | inactive | inactive | 2.51 µM (active) and 5.62 µM (active) and 1.26 µM (active) | 7.08 µM (active) |
| COc1cc2c(c(OC)c1OC)-c1ccc(OC)c(=O)cc1[C@@H](NC(C)=O)CC2 | inactive |  | inactive | inactive | inactive | inactive | inactive | inactive |  | inactive |
| NC(=O)NO | inactive | inactive | inactive | inactive |  |  | inactive | inactive |  |  |
| Cn1ccc2cc3c(cc21)CCN3C(=O)Nc1cccnc1 | 39.8 µM (active) and inactive | 39.8 µM (active) | inactive | inactive |  |  | inactive | inactive |  |  |
| NC(=O)OCC(COC(N)=O)c1ccccc1 | inactive | inactive | inactive | inactive | inactive |  | inactive | inactive |  |  |
| CCC1(c2ccccc2)C(=O)NCNC1=O | inactive | inactive | inactive | inactive | inactive |  | inactive | inactive |  |  |
| COC(=O)Nc1nc2ccc(C(=O)c3cccs3)cc2[nH]1 | inactive | inactive | inactive | inactive |  |  | inactive | inactive |  |  |

| SMILES | Potency [1] | Potency [2] | outcome [3] | Potency [4] | Potency [5] | Potency [6] | outcome [7] | outcome [8] | Potency [9] | Potency [10] |
| --- | --- | --- | --- | --- | --- | --- | --- | --- | --- | --- |
| CN1CCC(=C2c3ccccc3CC(=O)c3sccc32)CC1 | inactive |  | inactive | inactive | inactive |  | inactive | inactive |  |  |
| CCC1(C)CC(=O)NC1=O (stereo unspecified) | inactive | inactive | inactive | inactive | inactive |  |  | inactive |  |  |
| O=c1[nH]cc(F)c(=O)[nH]1 | inactive | inactive | inactive | inactive |  |  | inactive | inactive |  |  |
| Cc1cn([C@H]2C=C[C@@H](CO)O2)c(=O)[nH]c1=O | inactive | inactive | inactive | inactive | inactive | inactive | inactive | inactive |  | inactive |
| COc1ccc2[nH]cc(CCNC(C)=O)c2c1 | inactive | inactive | inactive | inactive | inactive |  | inactive | inactive |  |  |
| NC12CC3CC(CC(C3)C1)C2 | inactive | inactive | inactive | inactive |  | inactive |  | inactive |  |  |
| CCOC(=O)c1ncn2c1CN(C)C(=O)c1cc(F)ccc1-2 | inactive | inactive | inactive | inactive |  |  | inactive |  |  |  |
| Nc1ccn([C@H]2CC[C@@H](CO)O2)c(=O)n1 | inactive | inactive | inactive | inactive |  |  | inactive | inactive |  |  |
| O=C(c1ccc(F)cc1)C1CCN(CCn2c(=O)[nH]c3ccccc3c2=O)CC1 | inactive | inactive | inactive | inactive | inactive | 5.62 µM (active) | inactive | inactive |  |  |
| Clc1ccc2nsnc2c1NC1=NCCN1 | inactive | inactive | inactive | inactive | inactive |  |  |  |  | inactive |
| O=c1c(-c2ccc(O)cc2)coc2cc(O)cc(O)c12 | inactive | inactive | inactive | inactive | inactive |  | inactive | inactive |  |  |
| NCCS(=O)(=O)O | inactive | inactive | inactive | inactive |  | inactive | inactive | inactive |  |  |
| CN(C)CCC=C1c2ccccc2C=Cc2ccccc21 | inactive | inactive | inactive | inactive |  |  | inactive |  |  | inactive |
| Cc1ccccc1N1C(=O)c2cc(S(N)(=O)=O)c(Cl)cc2NC1C (stereo unspecified) | inactive |  | inactive | inactive | inactive | inactive | inactive | inactive |  |  |
| Cn1c(=O)c2c(ncn2C)n(C)c1=O | inactive | inactive | inactive | inactive | inactive | inactive |  | inactive |  |  |
| CC#C[C@]1(O)CC[C@H]2[C@@H]3CCC4=CC(=O)CCC4=C3[C@@H](c3ccc(N(C)C)cc3)C[C@@]21C | 11.9 µM (active) | 25.1 µM (active) | inactive | inactive |  | inactive |  |  |  | inactive |
